For test [1], the target named is T1, Ephrin type-A receptor 3 (Homo sapiens) (UniProt P29320).
T1 sequence (whole entry): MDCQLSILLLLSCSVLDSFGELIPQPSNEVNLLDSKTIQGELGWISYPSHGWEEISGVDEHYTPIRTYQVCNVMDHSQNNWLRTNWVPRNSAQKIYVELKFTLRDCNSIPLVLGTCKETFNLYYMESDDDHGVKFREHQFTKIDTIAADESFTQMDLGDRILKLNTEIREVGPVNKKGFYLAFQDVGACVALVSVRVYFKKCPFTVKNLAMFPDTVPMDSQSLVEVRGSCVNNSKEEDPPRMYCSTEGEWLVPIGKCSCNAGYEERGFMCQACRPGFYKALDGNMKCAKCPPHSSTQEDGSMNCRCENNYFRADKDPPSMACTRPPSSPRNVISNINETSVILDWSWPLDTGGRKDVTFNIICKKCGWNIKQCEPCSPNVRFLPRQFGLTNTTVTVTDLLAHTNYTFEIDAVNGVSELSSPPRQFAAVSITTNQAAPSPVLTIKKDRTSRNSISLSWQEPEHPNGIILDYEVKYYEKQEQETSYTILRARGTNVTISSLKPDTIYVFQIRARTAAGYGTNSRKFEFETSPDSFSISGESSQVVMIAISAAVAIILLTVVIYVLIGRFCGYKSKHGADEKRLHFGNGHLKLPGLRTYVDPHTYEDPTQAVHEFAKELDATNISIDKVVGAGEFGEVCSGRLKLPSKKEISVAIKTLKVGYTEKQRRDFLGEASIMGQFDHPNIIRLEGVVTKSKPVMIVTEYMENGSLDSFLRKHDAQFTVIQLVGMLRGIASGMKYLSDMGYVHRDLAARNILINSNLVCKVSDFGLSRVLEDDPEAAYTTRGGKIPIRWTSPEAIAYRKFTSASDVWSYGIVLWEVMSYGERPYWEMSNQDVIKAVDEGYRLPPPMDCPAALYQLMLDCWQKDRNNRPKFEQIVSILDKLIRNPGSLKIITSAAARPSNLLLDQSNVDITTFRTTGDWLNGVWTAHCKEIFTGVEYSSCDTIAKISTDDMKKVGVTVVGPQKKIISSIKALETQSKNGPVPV
Conditions: at 10 µM.

Test [2] concerns the target Ephrin type-A receptor 7 (Homo sapiens) (UniProt Q15375). The note with it: at 1 µM.
For test [3] the target is unchanged. The note with it: at 10 µM.
For test [4], the target named is T2, Ephrin type-A receptor 8 (Homo sapiens) (UniProt P29322).
T2 sequence (whole entry): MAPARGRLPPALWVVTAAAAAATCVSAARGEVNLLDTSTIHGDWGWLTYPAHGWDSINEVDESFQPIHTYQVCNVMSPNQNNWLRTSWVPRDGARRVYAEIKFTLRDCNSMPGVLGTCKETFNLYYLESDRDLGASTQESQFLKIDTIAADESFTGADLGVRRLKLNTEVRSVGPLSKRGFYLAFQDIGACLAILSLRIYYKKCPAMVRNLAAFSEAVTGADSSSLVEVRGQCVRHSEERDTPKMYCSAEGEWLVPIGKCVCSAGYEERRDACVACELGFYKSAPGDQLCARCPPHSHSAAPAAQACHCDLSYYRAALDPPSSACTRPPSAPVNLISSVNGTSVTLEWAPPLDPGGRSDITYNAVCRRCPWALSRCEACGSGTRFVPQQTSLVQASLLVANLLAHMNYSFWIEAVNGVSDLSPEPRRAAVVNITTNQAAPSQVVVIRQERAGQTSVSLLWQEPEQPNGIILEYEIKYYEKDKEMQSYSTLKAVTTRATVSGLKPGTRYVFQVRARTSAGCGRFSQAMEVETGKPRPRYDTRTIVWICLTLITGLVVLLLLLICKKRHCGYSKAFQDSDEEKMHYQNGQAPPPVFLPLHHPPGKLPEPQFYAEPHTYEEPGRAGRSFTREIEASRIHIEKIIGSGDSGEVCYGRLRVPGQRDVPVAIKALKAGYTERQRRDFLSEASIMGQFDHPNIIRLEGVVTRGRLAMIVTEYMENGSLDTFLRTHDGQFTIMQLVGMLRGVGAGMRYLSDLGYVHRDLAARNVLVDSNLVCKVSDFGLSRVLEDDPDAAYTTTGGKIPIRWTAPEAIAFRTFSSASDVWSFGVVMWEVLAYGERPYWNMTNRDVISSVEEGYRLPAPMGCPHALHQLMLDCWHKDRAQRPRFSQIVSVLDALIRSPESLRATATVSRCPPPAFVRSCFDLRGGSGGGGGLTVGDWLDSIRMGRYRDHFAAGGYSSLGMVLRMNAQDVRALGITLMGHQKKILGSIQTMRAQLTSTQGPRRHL
The note with it: at 1 µM.

The target in test [5] is T2, Ephrin type-A receptor 8 (Homo sapiens). The note with it: at 10 µM.
Test [6] has as its target T3, Ephrin type-B receptor 1 (Homo sapiens) (UniProt P54762).
T3 sequence (whole entry): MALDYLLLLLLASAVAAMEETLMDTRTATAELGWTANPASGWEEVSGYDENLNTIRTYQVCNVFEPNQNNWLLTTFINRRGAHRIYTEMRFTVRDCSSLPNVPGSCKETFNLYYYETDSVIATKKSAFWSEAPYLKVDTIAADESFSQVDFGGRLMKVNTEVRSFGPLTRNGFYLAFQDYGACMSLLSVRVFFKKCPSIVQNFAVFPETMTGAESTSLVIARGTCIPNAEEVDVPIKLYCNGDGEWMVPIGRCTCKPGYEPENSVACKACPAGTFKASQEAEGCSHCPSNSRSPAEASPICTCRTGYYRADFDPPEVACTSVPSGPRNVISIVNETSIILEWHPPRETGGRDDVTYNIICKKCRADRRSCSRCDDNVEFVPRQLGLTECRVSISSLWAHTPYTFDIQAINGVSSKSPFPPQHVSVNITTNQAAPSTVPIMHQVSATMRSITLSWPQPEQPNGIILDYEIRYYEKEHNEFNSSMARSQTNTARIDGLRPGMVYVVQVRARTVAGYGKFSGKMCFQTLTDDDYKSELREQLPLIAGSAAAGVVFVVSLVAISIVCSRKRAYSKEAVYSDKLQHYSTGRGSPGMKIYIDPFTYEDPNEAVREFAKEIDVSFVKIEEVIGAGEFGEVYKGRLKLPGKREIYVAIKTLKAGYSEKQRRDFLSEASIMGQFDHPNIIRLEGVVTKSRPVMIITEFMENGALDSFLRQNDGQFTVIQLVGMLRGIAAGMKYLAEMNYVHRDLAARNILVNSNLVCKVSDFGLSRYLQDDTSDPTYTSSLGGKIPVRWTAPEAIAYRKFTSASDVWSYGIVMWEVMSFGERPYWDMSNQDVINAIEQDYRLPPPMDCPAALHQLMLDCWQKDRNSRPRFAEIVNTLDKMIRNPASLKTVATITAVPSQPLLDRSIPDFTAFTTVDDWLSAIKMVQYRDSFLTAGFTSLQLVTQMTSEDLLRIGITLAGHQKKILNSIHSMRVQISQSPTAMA
The note with it: at 1 µM.

Test [7] concerns the target T3, Ephrin type-B receptor 1 (Homo sapiens). The note with it: at 10 µM.
Test [8] addresses T4, Ephrin type-B receptor 2 (Homo sapiens) (UniProt P29323).
T4 sequence (whole entry): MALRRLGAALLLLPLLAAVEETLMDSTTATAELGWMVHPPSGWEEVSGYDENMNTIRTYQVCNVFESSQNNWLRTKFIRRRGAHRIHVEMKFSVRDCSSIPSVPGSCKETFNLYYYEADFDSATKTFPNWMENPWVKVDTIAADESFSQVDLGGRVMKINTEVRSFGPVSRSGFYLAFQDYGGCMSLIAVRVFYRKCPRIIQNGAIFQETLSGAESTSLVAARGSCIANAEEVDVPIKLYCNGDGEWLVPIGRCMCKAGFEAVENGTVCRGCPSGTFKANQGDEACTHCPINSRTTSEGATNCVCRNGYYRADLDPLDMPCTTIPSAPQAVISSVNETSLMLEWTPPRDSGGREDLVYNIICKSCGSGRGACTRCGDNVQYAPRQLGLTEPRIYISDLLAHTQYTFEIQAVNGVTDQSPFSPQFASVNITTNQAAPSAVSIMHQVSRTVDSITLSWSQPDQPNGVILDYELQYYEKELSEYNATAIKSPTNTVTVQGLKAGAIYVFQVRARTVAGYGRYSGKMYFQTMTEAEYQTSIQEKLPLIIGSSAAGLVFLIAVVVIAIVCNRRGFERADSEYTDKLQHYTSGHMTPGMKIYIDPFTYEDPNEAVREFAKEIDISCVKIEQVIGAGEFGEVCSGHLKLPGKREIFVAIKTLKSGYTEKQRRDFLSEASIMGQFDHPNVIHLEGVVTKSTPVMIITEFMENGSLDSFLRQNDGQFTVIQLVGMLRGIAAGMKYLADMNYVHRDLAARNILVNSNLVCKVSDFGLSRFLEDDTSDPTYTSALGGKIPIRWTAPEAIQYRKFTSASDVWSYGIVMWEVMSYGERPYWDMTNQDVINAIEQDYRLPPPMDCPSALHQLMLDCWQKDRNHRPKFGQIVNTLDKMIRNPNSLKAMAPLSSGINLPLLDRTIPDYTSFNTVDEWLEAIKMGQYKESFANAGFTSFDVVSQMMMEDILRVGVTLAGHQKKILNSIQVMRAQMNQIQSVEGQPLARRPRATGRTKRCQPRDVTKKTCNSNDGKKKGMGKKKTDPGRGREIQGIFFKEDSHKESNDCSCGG
Conditions: at 1 µM.

For test [9], the target named is T4, Ephrin type-B receptor 2 (Homo sapiens). The note with it: at 10 µM.
For test [10], the target named is T5, Ephrin type-B receptor 4 (Homo sapiens) (UniProt P54760).
T5 sequence (whole entry): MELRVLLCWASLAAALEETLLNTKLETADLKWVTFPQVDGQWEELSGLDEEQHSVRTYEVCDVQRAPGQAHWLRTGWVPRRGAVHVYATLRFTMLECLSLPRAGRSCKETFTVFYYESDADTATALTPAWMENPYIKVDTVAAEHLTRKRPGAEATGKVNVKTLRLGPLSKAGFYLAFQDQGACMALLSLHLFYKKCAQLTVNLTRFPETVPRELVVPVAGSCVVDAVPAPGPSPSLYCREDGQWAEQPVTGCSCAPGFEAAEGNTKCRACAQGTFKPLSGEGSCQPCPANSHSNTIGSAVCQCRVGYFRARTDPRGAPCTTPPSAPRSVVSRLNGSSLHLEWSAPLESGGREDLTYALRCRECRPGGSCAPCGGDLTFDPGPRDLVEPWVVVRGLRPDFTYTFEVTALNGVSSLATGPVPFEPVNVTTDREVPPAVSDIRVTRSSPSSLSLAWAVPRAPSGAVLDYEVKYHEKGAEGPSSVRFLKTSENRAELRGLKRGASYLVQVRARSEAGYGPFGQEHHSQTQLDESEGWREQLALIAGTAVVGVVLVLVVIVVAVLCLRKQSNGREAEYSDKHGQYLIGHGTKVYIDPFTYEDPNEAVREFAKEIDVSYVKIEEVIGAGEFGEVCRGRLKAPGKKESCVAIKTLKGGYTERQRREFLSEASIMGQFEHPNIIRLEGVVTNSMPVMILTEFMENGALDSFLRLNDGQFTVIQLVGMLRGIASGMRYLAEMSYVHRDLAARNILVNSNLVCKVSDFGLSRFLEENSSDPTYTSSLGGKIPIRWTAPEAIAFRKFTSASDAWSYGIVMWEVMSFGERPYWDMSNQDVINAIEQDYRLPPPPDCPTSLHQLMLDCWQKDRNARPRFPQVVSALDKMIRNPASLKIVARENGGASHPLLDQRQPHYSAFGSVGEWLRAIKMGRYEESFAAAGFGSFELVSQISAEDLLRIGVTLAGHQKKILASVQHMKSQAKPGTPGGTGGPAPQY
The note with it: at 1 µM.

Test [11] concerns the target T5, Ephrin type-B receptor 4 (Homo sapiens). The note with it: at 10 µM.
For test [12], the target named is Focal adhesion kinase 1 (Homo sapiens) (UniProt Q05397). The note with it: at 1 µM.
Chain of Focal adhesion kinase 1 (Homo sapiens) (Q05397 2-1052 limits assumed): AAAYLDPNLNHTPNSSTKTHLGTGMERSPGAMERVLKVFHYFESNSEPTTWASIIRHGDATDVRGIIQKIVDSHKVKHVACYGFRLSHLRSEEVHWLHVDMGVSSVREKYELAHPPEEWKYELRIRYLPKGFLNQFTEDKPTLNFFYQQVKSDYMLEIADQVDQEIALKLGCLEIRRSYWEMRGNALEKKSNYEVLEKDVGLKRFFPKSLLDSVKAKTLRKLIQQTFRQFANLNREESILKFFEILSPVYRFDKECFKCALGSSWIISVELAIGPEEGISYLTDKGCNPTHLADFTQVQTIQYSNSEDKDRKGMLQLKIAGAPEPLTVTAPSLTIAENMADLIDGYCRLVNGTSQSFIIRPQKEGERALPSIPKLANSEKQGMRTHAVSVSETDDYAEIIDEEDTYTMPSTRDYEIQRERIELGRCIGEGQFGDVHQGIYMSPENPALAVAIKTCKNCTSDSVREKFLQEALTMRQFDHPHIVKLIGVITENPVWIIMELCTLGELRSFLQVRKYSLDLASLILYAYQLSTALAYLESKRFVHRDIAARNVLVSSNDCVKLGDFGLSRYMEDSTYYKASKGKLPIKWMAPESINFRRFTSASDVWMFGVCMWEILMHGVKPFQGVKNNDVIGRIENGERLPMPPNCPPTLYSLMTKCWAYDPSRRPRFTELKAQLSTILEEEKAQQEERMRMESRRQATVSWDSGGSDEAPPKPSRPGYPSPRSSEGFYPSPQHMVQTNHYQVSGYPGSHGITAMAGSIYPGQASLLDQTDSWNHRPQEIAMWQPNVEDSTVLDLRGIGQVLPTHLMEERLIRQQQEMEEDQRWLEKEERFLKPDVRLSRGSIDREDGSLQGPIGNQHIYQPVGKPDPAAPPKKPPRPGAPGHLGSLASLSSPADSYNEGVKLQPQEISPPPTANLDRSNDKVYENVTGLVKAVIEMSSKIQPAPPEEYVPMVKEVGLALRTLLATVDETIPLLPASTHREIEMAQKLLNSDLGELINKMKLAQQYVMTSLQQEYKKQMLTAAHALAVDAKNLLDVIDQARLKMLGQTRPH

Chain of Ephrin type-A receptor 7 (Homo sapiens) (Q15375 28-998 limits assumed): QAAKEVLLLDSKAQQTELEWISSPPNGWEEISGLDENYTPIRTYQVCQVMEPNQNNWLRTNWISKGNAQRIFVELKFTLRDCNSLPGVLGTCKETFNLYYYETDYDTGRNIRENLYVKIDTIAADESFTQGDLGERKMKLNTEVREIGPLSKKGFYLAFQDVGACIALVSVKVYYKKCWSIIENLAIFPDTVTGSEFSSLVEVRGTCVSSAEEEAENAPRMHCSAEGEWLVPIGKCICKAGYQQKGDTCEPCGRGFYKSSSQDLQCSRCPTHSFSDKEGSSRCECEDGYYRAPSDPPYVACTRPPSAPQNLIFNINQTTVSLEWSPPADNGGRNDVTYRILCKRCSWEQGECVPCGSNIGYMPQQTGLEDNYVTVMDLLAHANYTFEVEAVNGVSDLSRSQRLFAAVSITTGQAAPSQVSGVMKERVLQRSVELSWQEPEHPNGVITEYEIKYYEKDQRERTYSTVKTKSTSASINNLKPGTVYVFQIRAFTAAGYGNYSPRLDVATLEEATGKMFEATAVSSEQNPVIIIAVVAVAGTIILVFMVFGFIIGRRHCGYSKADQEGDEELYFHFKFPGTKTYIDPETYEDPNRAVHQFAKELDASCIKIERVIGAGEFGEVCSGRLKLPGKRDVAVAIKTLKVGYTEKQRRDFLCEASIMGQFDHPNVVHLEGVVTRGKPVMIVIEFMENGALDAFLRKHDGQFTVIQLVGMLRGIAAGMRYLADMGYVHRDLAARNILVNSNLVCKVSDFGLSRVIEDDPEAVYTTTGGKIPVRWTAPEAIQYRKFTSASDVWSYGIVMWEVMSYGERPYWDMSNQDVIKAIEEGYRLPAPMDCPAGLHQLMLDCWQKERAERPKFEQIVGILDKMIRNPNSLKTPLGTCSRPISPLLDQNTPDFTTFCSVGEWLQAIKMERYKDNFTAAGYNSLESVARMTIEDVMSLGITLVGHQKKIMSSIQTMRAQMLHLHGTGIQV

A word on the residual activity: it is the signal under treatment as a percentage of the control signal. For `O=C1Cc2c([nH]c3ccc(Br)cc23)-c2ccccc2N1`, the residual activity in [1] is 58%; in test [2], 98%; in test [3] it was 72%; in test [4], 95%; in [5], 82%; in test [6], 98%. Also, the residual activity amounted to 76% in test [7]; 121% in [8]; 120% in test [9]; 89% in [10]; 71% in test [11]; 82% in test [12].

These data come from ChEMBL document CHEMBL2218924, “A broad activity screen in support of a chemogenomic map for kinase signalling research and drug discovery” (Biochem J, 2013).
